A selection: hits, their analogues and other compounds. The true share with any hit is near 3.6%.
HTT-AS act = activators of huntingtin-antisense promoter activity; Potency, µM (series often up to 57.5 µM), for the others: at the highest dose activity change, positive = activation, hits mostly activators; 0.24% of 48,000 active; AID 1508624; HEK293 HTT-AS promoter firefly luciferase reporter, 24 h; response scale: percent change from vehicle, -100% = no light; further: potency means the concentration at half of the fitted maximal effect; nearly all actives have a fitted effect of over 55% in size
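Luminescence was read after Dual-Glo reagent and a 10 min room-temperature incubation. Values were normalized to vehicle (0% activity) and zero RLU (-100% activity). Reporter HEK293 cells had been exposed to compounds (up to 57.5 uM final) for 24 h.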
mTORC1 inh = inhibitors of mTORC1 signaling in Tsc2-/- p53-/- MEF cells; Tsc2-/- p53-/- MEF, phospho-rpS6 immunofluorescence/PI, 24 h; Potency, µM (highest dose often 38.3 µM), without a hit: top-dose activity change, negative = inhibition, hits mostly inhibitors; 0.78% of 44,000 active; AID 493208;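 further: potency means the concentration at half of the fitted maximal effect; plate controls were DMSO for no effect and rapamycin for full effect; nearly all actives have a fitted effect of over 50% in size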
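Read-out: phospho-S6 Alexa-488 intensity over PI intensity per well, scored as % active cells using thresholds from rapamycin (7.5 nM) and DMSO controls. Tsc2-/-, p53-/- MEFs exposed to compound for 24 h; PI cell count recorded as viability.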
S16 viability = cytotoxicity in S16 Pmp22-F2sN Schwann cells; S16 Pmp22-F2sN Schwann cells viability, CellTiter-Glo, 24 h; Potency, µM (top dose mostly 57.5 µM), without a hit: at the highest dose activity change, negative = cytotoxicity, most hits filed as cytotoxic; 0.48% of 43,000 active; AID 1508642; further: potency means the concentration at half of the fitted maximal effect; on the % scale 0 is the no-effect control and ±100 the full control effect; nearly all actives have a fitted effect of over 65% in size
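S16 Pmp22-F2sN Schwann cells (500-1,000/well) in phenol-red-free DMEM with 10% FBS received 23 nL compound by pin tool for 24 h at 37 °C. Viability was then read as CellTiter-Glo luminescence after 15 min at room temperature.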
HTT promoter inh = inhibitors of huntingtin promoter activity; AID 1508623; Potency, µM (doses to about 57.5 µM), for the others: top-dose activity change, negative = inhibition, actives largely listed as inhibitors; 0.93% of 48,000 active; HEK293 HTT promoter firefly luciferase reporter, 24 h; further: potency means the concentration at half of the fitted maximal effect; nearly all actives have a fitted effect of over 50% in size
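HEK293 Fluc reporter, 2,500 cells/well, 24 h pre-culture; cpds up to 57.5 uM final, 24 h 37 degrees C; Dual-Glo, 10 min RT; normalized vehicle = 0%, zero RLU = -100%.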
PMP22 txn prim = modulators of PMP22 gene transcription in S16 Schwann cells; AID 1508649; 2% of 43,000 active; S16 Pmp22-F2sN Schwann cells (luciferase reporters placed in the Pmp22 gene), FLuc/NLuc coincidence luminescence, 24 h; Potency, µM (top dose mostly 57.5 µM), without a hit: top-dose activity change, negative = inhibition, hits mostly inhibitors; active means clear falling dose curves in both reporters; inconclusive means both reporters move, but less clearly or upward; inactive means either reporter flat; the % is the NLuc reporter signal; further: potency means the concentration at half of the fitted maximal effect; on the % scale 0 is the no-effect control and ±100 the full control effect
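Luminescent read-out of sequential FLuc and NLuc signals from a reporter embedded in the Pmp22 3' UTR of S16 Schwann cells, taken after 24 h compound exposure at 37C; compounds reducing both signals score as inhibitors of expression.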
NLuc sat counter = inhibits NanoLuc at saturating substrate, PMP22 counter-screen. 4% of 690 active. shares compounds with PMP22 txn prim. Potency, µM (top dose mostly 57.5 µM), without a hit: at the highest dose activity change, negative = inhibition, hits mostly inhibitors. Secreted NLuc enzyme (filtered S16 cell medium), Nano-Glo luminescence; further: potency means the concentration at half of the fitted maximal effect; on the % scale 0 is the no-effect control and ±100 the full control effect
NLuc Km ctr = inhibits NanoLuc under Km conditions, PMP22 counter-screen | shares compounds with PMP22 txn prim | secreted NLuc enzyme, coelenterazine luminescence, Km conditions | Potency, µM (doses to about 57.5 µM), without a hit: at the top dose activity change, negative = inhibition, most hits filed as inhibitors | 5% of 690 active | AID 1508639; further: potency means the concentration at half of the fitted maximal effect; on the % scale 0 is the no-effect control and ±100 the full control effect
FLuc ctr PMP22 = counter-screen for PMP22 expression modulators: firefly luciferase inhibition. Potency, µM (top dose mostly 57.5 µM), without a hit: at the highest dose activity, negative = inhibition, most hits filed as inhibitors. 690 tested, under 10 active. shares compounds with PMP22 txn prim. AID 1508640. purified P. pyralis FLuc, luminescence, 10 min; further: % of control where 0% means no effect
Target sequence (P08659 whole entry, looked up): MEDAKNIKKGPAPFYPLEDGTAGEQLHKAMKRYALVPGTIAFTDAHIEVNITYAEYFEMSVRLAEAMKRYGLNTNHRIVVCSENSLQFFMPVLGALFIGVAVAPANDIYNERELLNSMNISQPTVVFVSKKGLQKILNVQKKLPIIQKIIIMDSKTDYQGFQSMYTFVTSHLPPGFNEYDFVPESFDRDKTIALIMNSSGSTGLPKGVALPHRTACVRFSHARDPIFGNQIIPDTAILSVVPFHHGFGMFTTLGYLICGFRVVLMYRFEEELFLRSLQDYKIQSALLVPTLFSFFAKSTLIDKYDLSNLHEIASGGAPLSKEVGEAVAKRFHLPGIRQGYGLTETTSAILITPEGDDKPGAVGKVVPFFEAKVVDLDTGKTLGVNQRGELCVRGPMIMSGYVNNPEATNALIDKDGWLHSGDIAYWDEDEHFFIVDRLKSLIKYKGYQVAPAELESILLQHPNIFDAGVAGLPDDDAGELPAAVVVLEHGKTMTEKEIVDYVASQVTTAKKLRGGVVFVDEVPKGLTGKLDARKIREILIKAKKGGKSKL
S16 F2sN tox cnf = S16 Schwann cell cytotoxicity, confirmatory; S16 Schwann cells viability, CellTiter-Glo ATP luminescence, 24 h; Potency, µM (top dose mostly 57.5 µM), without a hit: at the highest dose activity change, negative = viability loss, hits mostly cytotoxic; 7% of 690 active; shares compounds with PMP22 txn prim; further: potency means the concentration at half of the fitted maximal effect; on the % scale 0 is the no-effect control and ±100 the full control effect
PMP22 txn cnf = PMP22 transcription modulation, confirmatory; shares compounds with PMP22 txn prim; S16 Schwann cells Pmp22-F2sN, dual luciferase, 24 h; Potency, µM (highest dose often 57.5 µM), without a hit: at the highest dose activity change, negative = inhibition, hits mostly inhibitors; 22% of 690 active; AID 1508646; active means clear falling dose curves in both reporters; inconclusive means both reporters move, but less clearly or upward; inactive means either reporter flat; the % is the FLuc reporter signal; further: potency means the concentration at half of the fitted maximal effect
PMP22 prot conf = confirmation of modulators of rat PMP22 protein expression | shares compounds with PMP22 txn prim | S16 Schwann cells Pmp22-HiBiT, luminescence, 48 h | Potency, µM (top dose mostly 27.9 µM), without a hit: at the top dose activity change, negative = inhibition, most hits filed as inhibitors | 95 tested, under 10 active | AID 1508647
Target sequence (P25094 whole entry, looked up): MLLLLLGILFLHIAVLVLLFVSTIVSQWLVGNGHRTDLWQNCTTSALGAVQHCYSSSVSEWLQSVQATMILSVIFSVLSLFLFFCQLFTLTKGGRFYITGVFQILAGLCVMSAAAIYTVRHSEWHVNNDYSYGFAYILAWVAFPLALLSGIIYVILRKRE
An asterisk follows results filed as active; ? = inconclusive; nt = no result shown; [ ] = dose if it differs, or a comment. Unless noted, the call rests on the fitted dose curve; in most records, active means well fitted curve in the direction sought with a large enough effect; inconclusive means small, poorly fitted or top-dose-only effect, or another doubt; inactive means no such curve, though single readings can be large; an effect the other way counts as inactive or inconclusive.

SMILES | HTT-AS act | mTORC1 inh | S16 viability | HTT promoter inh | PMP22 txn prim | NLuc sat counter | NLuc Km ctr | FLuc ctr PMP22 | S16 F2sN tox cnf | PMP22 txn cnf | others
Cc1ccc(C)c(N2CCN(CCCNC(=O)Cn3c(-c4cccs4)cc4ccccc43)CC2)c1 | -40% | ? | ? | ? | 13µM* | -4% | -5% | -1% | ? | ? | PMP22 prot conf=15%
C[C@H]1O[C@H](O[C@H]2[C@H](O)[C@@H](O)[C@@H](O[C@H]3[C@H](O)[C@@H](O)C(O)O[C@H]3CO)O[C@H]2CO)[C@H](O)[C@@H](O)[C@H]1N[C@H]1C=C(CO)[C@@H](O)[C@H](O)[C@@H]1O (stereo partly drawn) | 0% | nt | nt | 10% | nt | nt | nt | nt | nt | nt
Cc1ccc(NC(=O)N2CCc3cc(S(=O)(=O)N4CCC(C)CC4)ccc32)cc1F | -9% | -2% | 6% | -18% | 8.9µM* | -5% | 5% | -4% | ? | 15µM* | PMP22 prot conf=3%
C[C@@H]1[C@H](C)CC[C@]2(C(=O)O)CC[C@]3(C)C(=CC[C@@H]4[C@@]5(C)C[C@@H](O)[C@H](O)[C@@](C)(CO)[C@H]5CC[C@]43C)[C@@H]12 | -10% | nt | nt | -5% | nt | nt | nt | nt | nt | nt
CCN(CC)CCCNC(=O)CSc1c2c(nc3cc(Cl)ccc13)CCCC2 | -67% | ? | ? | ? | 6.7µM* | -3% | -1% | 3% | ? | 10µM* | PMP22 prot conf=66%
C#C[C@]1(O)CC[C@@H]2[C@@H]3CCC4=CC(=O)CC[C@@H]4[C@H]3CC[C@@]21CC | -28% | nt | nt | -9% | nt | nt | nt | nt | nt | nt
COc1cc(OC)c(C=CS(=O)(=O)Cc2ccc(OC)c(NCC(=O)O)c2)c(OC)c1 | -42% | nt | nt | ? | nt | nt | nt | nt | nt | nt
Cc1ccc(CNC(=O)c2nc(S(=O)(=O)Cc3ccc(C)cc3)ncc2Cl)cc1 | -18% | -11% | ? | ? | 10µM* | -1% | -2% | -4% | -53% | 17µM* | PMP22 prot conf=14%
O=C(CCn1cnnn1)Nc1cc(C(F)(F)F)cc(C(F)(F)F)c1 | -36% | -5% | -5% | -27% | 3.9µM* | -10% | 3% | -10% | 1% | ?
Cc1ccc(CS(=O)(=O)c2ncc(Cl)c(C(=O)Nc3nc4ccc(F)cc4s3)n2)cc1 | -86% | -1% | ? | ? | 5.4µM* | -11% | ? | 7% | ? | 16µM* | PMP22 prot conf=?
CCCN1CCN(CCCNC(=O)Cn2c(-c3cccs3)cc3ccccc32)CC1 | -14% | 1% | 6% | -26% | ? | nt | nt | nt | nt | nt | PMP22 prot conf=?
O=C(NCCc1ccccc1Cl)C1CCN(c2nc3ccccc3nc2C(F)(F)F)CC1 | -11% | 0% | ? | -10% | 9.5µM* | -1% | 9% | 4% | 21% | -26%
CCCCC(CC)CNC(=O)c1ccc2c(=O)n(Cc3ccc(OC)cc3)c(=O)[nH]c2c1 (stereo not drawn) | -6% | -24% | 3% | -2% | 12µM* | 6% | 20% | 3% | 4% | ?
Cc1oc(-c2ccc(Cl)cc2)nc1CN1CCCC(C(=O)NCCc2ccccc2)C1 (stereo not drawn) | -33% | 4% | -13% | ? | 19µM* | -10% | -15% | -20% | ? | -29%
O=C(CCSc1nc(-c2ccco2)cc(C(F)(F)F)n1)Nc1cccc(O)c1 | -17% | -18% | ? | -27% | -1% | nt | nt | nt | nt | nt
Nc1c(C(=O)Nc2ccc(C(=O)O)cc2)sc2nc3c(cc12)CCCC3 | -74% | -6% | 3% | ? | 11% | nt | nt | nt | nt | nt
Cc1ccc(NC(=O)CSc2nc(-c3ccco3)cc(C(F)(F)F)n2)cc1C | -29% | ? | -26% | ? | ? | nt | nt | nt | nt | nt
Cc1ccc2nc(N3CCN(C(=O)C4CC4)CC3)sc2c1 | ? | 3% | 2% | 44% | ? | nt | nt | nt | nt | nt
COC1=C2C[C@@H](C)C[C@H](OC)[C@@H](O)[C@@H](C)C=C(C)[C@H](OC(N)=O)[C@@H](OC)C=CC=C(C)C(=O)NC(=CC1=O)C2=O | -65% | nt | nt | ? | nt | nt | nt | nt | nt | nt
COc1cc(C)c(C=CC(C)=CC=CC(C)=CC(=O)O)c(C)c1C | 0% | nt | nt | 15% | nt | nt | nt | nt | nt | nt
O=C(NCCC1=CCCCC1)c1ccc2c(c1)N(Cc1ccccc1)C(=O)c1ccccc1S2=O (stereo not drawn) | -34% | 2% | -9% | -30% | 13µM* | -8% | 5% | 6% | -11% | -36%
Cc1cn2c(-c3cn[nH]c3)cnc2c(Nc2ccc(C(=O)N3CCNCC3)cc2F)n1 | -28% | nt | nt | ? | nt | nt | nt | nt | nt | nt
COc1ccc(NC(=O)c2ccc3c(=O)n4nc(Nc5ccccc5C)sc4nc3c2)cc1Cl | -11% | 1% | -5% | -7% | 11µM* | -10% | ? | -2% | 24µM* | 15µM*
COc1ccc(C(C)=O)cc1CSc1nc(Nc2ccc(F)c(F)c2)c2ccccc2n1 | -40% | -1% | -17% | -25% | 18µM* | ? | ? | -1% | 0% | ?
